The list is not random: actives were taken first. Their share in the collection is about 0.41%.
N370S GC: inhibits or activates N370S mutant glucocerebrosidase; P04062; N370S GC spleen homogenate, 4MU-glucoside fluorescence; Potency, µM (titrated, usually from 59.4 µM), for the others: top-dose activity change, negative = inhibition, actives largely listed as inhibitors; 330,000 tested, 0.092% active; AID 2101;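 also: potency is read from the fitted curve at half-maximal effect; 0% = full enzyme activity and -100% = no enzyme basal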
GAA inhib: blocks human lysosomal alpha-glucosidase; P10253; purified human GAA, 4-MU-alpha-glucoside fluorescence; Potency, µM (doses to about 76.9 µM), without a hit: at the top dose activity change, negative = inhibition, actives largely listed as inhibitors; 200,000 tested, 0.005% active; AID 1466;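 also: potency is read from the fitted curve at half-maximal effect; plate controls were uninhibited enzyme wells for no effect and no-enzyme background for full effect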
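Fluorogenic assay: 4 nM human alpha-glucosidase with 400 uM 4-methylumbelliferyl-alpha-D-pyranoside in 50 mM citrate/phosphate, 0.005% Tween-20, pH 5.0, 20 min at room temperature. Compounds tested up to 77 uM; AC50 from Hill fits.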
GLA spleen mod: inhibits or activates alpha-galactosidase in human spleen homogenate; P06280; human spleen homogenate, 4MU-alpha-Gal fluorescence, 40 min; Potency, µM (doses to about 80 µM), for the others: top-dose activity change, negative = inhibition, hits mostly inhibitors; 240,000 tested, 0.008% active; AID 2107;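 also: potency is read from the fitted curve at half-maximal effect; 0% = enzyme with vehicle and -100% = no enzyme basal signal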
Target sequence (P06280 32-429 limits assumed): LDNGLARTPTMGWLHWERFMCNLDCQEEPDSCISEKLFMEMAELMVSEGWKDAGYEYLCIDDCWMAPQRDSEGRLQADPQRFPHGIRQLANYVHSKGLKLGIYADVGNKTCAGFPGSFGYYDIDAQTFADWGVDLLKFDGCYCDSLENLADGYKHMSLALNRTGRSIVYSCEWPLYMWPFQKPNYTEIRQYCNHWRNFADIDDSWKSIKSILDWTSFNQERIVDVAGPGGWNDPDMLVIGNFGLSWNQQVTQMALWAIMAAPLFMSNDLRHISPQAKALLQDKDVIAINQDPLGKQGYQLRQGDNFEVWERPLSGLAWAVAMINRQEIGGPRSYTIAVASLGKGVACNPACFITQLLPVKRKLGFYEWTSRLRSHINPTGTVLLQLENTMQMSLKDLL
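Human spleen homogenate (1 ug) was the enzyme source, with 4-methylumbelliferyl-alpha-D-galactopyranoside (1 mM final) in pH 5.0 citrate buffer with 0.01% Tween-20. Compounds were titrated; after 40 min at 37C, NaOH/glycine stop, 4-MU fluorescence read; AC50 from Hill fits.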
GAA glycogen: inhibitors or activators of human alpha-glucosidase glycogen cleavage. P10253. recombinant GAA, glycogen substrate, Amplex Red glucose oxidase fluorescence. Potency, µM (doses to about 76.4 µM), for the others: top-dose activity change, negative = inhibition, usual class: inhibitors. 300,000 tested, 0.38% active. AID 2100;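 also: potency is read from the fitted curve at half-maximal effect; 0% = full enzyme reaction and -100% = no-enzyme basal signal; the screen sought inhibitors and activators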
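qHTS, 1536-well; enzyme 4 nM final; cpd up to 77 uM; substrate bovine liver glycogen 30 ug; 50 mM citrate/phosphate pH 5.0, 0.01% Tween-20; 37 C, 40 min; Amplex Red detection 45 min RT; Hill fit → AC50.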
GAA spleen mod: inhibitors or activators of human alpha-glucosidase in spleen homogenate; human spleen homogenate, 4-MU-alpha-glucoside fluorescence; 240,000 tested, 0.006% active; Potency, µM (top dose mostly 79.9 µM), without a hit: at the highest dose activity change, negative = inhibition, hits mostly inhibitors;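 also: potency is read from the fitted curve at half-maximal effect; 0% = enzyme with vehicle and -100% = no enzyme basal signal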
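Enzyme source: human spleen homogenate, 1 ug/well. Buffer 50 mM citric acid/K phosphate pH 5.0, 0.01% Tween-20. 4-MU-alpha-glucoside 1 mM; 37 C x 40 min; NaOH/glycine stop; fluorescence.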
GLA inh pH 4.5: blocks human alpha-galactosidase A at pH 4.5; purified enzyme, 4-MU-alpha-Gal fluorescence, pH 4.5; 230,000 tested, under 10 active; P06280; activity change, negative = inhibition, % at 105 µM;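 also: 0% = full activity with enzyme and -100% = basal without enzyme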
Active calls of the source: *; u = inconclusive; x = no result given; [ ] = another dose, or the depositor's remark. Calls follow the shape of the dose curve; as a rule, active = well fitted curve in the direction sought with a large enough effect; inconclusive = small, poorly fitted or top-dose-only effect, or another doubt; inactive = no such curve, though single readings can be large; an effect the other way counts as inactive or inconclusive.

SMILES | N370S GC | GAA inhib | GLA spleen mod | GAA glycogen | GAA spleen mod | GLA inh pH 4.5
COc1ccc(/C=N/Nc2nonc2N)cc1OC | 24% | 0% | 7% | 16µM* | 3% | 8
O=C(NNC(=O)c1cccnc1)NC1CCCCC1 | -7% | 2% | 1% | -3% | -1% | -2
S=C(NNC(=S)Nc1ccccc1)Nc1ccccc1 | 1% | x | x | u | x | x
COc1ccc(CN(CC(=O)NC(C)C)C(=O)CCC(=O)Nc2nccs2)cc1 | -2% | x | x | -9% | x | x
Cc1cccn2cc(-c3cccc(NC(=O)c4cccs4)c3)nc12 | -4% | 0% | -8% | 2% | 0% | 2
CCOc1cccc(CNc2ccc(O)cc2)c1OCc1ccccc1Cl | 8% | -1% | 5% | 6.3µM* | -2% | -3
CCOC(=O)c1ccc(Nc2cc(C)nc(-c3ccccc3)n2)cc1 | 1.4µM* | x | x | -1% | x | x
OCCNc1nc(Nc2ccccc2)nc(Nc2ccccc2)n1 | 11µM* | -2% | -1% | 2% | -2% | -2
Cc1cc(O)c(C(C)C)cc1N=C1CSC(=O)N1 | 2% | 5% | 5% | 18µM* | 8% | -6
CCCCc1c(C)c(C#N)c2nc3ccccc3n2c1Nc1c(C)n(C)n(-c2ccccc2)c1=O | 10% | 5% | 7% | u | -3% | 4
CCOC(=O)c1cnn2c(C(F)(F)F)cc(-c3ccco3)nc12 | 21% | u | u | -21% | 15% | 6
CCc1cccc(C)c1Nc1c(-c2ccc(N(C)C)cc2)nc2cnccn12 | x | x | x | 10µM* | x | x
COc1ccc(N(CC(=O)Nc2cc(C)ccc2C)S(=O)(=O)c2c(C)[nH]c(=O)[nH]c2=O)cc1 | u | x | x | -14%[76.3 µM] | x | x
CCOc1ccc(S(=O)(=O)N(CC)CC(=O)N2CCCC2)cc1 | -12% | x | x | 0%[76.3 µM] | x | x
Cc1cc(N/N=C/c2ccc(O)cc2O)nc(N2CCOCC2)n1 | -11% | -14% | 5% | 16µM* | -2% | -8
COc1ccc(CS(=O)(=O)CC(C)(O)c2ccc(Cl)cc2)cc1 (stereo unspecified) | 0% | x | x | 1% | x | x
COC(=O)c1ccc(NC(=S)Nc2ccc(O)cc2)cc1 | -16% | 4% | 3% | 7.9µM* | 7% | -8
COc1cccc(N2C(=O)CC(N3CCc4ccccc43)C2=O)c1 (stereo unspecified) | 10% | -1% | 11% | 40µM* | -6% | 1
O=[N+]([O-])c1cc(S(=O)(=O)/N=C(/c2ccccc2)N2CCOCC2)ccc1Cl | 6% | 4% | -9% | 7% | -4% | 4
Cc1ccc(CNc2nc3c([nH]2)c(=O)n(C)c(=O)n3C)cc1 | -2% | -3% | 1% | 4% | -6% | 4
COc1ccc(OC)c(/C=N/Nc2nncn2/N=C/c2cc(OC)ccc2OC)c1 | 3% | 1% | 5% | -9% | -5% | -13
CN1c2cccc3cccc(c23)N(C)C1c1cccs1 | 10% | 1% | 4% | u | 3% | 0
CCCNC(=S)Nc1ccc(Nc2ccccc2)cc1 | 3% | -2% | 7% | 16µM* | 4% | -8
Cc1ccc(NC(=S)NNC(=O)c2nn(C)cc2Cl)cc1 | 9% | 5% | 1% | 14µM* | 2% | 1
c1ccc(C2[C@H]3CN(CC4CCCCC4)[C@H](c4ccccc4)C34CC2(c2cccnc2)C4)cc1 (stereo partly specified) | 14µM* | x | 3% | -1% | 1% | 2
COc1ccccc1CNC(=O)c1cn(C)c2ccc(S(=O)(=O)N3CCC(C)CC3)cc2c1=O | x | x | x | -6%[76.3 µM] | x | x
COc1cc(/C=N/Nc2ccc(Cl)c(C(=O)O)c2)ccc1OC(=O)c1ccccc1F | -3% | x | x | 5.6µM* | x | x
COc1cccc(C(=O)N(Cc2nc(-c3ccc(C)cc3)no2)C(C)C)c1 | u | -3% | 1% | -8% | -3% | -7
O=C(CSc1nncs1)NCCCc1ccccc1 | 2% | u | -3% | 10µM* | 3% | -5
Cc1ccn2c(NC3CCCC3)c(-c3ccccn3)nc2c1 | -12% | -2% | 7% | u | 5% | 0

Assay outcomes deposited in PubChem by National Center for Advancing Translational Sciences (NCATS).
